Experimental data taken from PubChem BioAssay (NCATS).
Inconclusive results are not listed. A call without a number means that no potency is given here. A number with no mark means an inactive call. Active and inactive are the calls of the source. The call rests on the fitted dose curve; in most records, active means well fitted inhibition curve with a large enough effect; inconclusive means small, poorly fitted or top-dose-only effect; inactive means flat fitted curve, though single readings scatter.

Target: Calcium and integrin-binding protein 1 (Homo sapiens) (UniProt Q99828)
Sequence (Q99828 whole entry, looked up): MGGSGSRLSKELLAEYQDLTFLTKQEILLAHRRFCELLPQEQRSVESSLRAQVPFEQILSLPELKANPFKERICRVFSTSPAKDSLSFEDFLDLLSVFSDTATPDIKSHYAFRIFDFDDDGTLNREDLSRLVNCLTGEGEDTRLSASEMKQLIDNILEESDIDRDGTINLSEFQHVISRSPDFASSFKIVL
Experiment: Primary qHTS for Identification of Calcium Integrin Binding Protein 1 (CIB1) Competitor (AID 1508620);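 further: GST tagged CIB1 binding a fluorescein labelled alphaIIb integrin peptide tracer; top concentration of the series differs between compounds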
Conditions: CIB1-GST / FITC-alphaIIb peptide fluorescence polarization; series mostly up to 57.7 µM
In short: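 CIB1-GST (1 uM final) and compound incubated 15 min at room temperature before adding FITC-alphaIIb peptide tracer (100 nM final). Competition for binding read by fluorescence polarization (ex 480, em 540) after another 15 min at room temperature.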

SMILES	Potency	activity change, negative = inhibition
COc1cc(C/C(=C/NC(C)=O)N(CC(=O)Cc2ccccc2)C(C)=O)cc2c1OCO2	inactive	
CCCCS(=O)(=O)Nc1ncnc(OCCOc2ncc(Br)cn2)c1-c1ccc(Br)cc1	inactive	
CC(NCc1ccc(OCc2cccc(F)c2)cc1)C(N)=O (stereo not given)	inactive	
C(#Cc1cccc(CN2CCOCC2)c1)CCN1CCCCC1	inactive	
COC1C2=C(COC2=O)C2(C)CCCC(C)(CO)C2C1OC(=O)c1ccccc1 (stereo not given)	inactive	
C=C1C(O[C@@H]2O[C@H](CO)[C@@H](O)[C@H](O)[C@@H]2O)CC2C(C)(C)C(O)CCC2(C)C1CC/C(C)=C\CO (stereo not given in full)	inactive	
C=CC(C)(C)C12CC3C(=O)NC(Cc4cnc[nH]4)C(=O)N3C1Nc1ccccc12 (stereo not given)	inactive	
CC1(C)C[C@H]2C3=CCC4[C@@]5(C)CC[C@H](O[C@H]6O[C@H](C(=O)O)[C@@H](O)[C@H](O)[C@H]6O[C@H]6O[C@H](CO)[C@@H](O)[C@H](O)[C@H]6O[C@@H]6O[C@H](CO)[C@@H](O)[C@H](O)[C@H]6O)[C@](C)(CO)C5CC[C@@]4(C)[C@]3(C)CC[C@@]2(C)[C@H](O[C@@H]2OC[C@H](O)[C@H](OC3O[C@H](CO)[C@@H](O)[C@H](O)[C@H]3O)[C@H]2O)[C@@H]1O (stereo not given in full)		-7.85% [at 12.4 µM]
CC(C)=CC/C=C(/C)[C@H]1CC[C@]2(C)[C@@H]1[C@H](O)CC1[C@@]3(C)CC[C@H](O)C(C)(C)[C@@H]3[C@@H](O[C@@H]3O[C@H](CO)[C@@H](O)[C@H](O)[C@H]3O[C@@H]3O[C@@H](C)[C@H](O)[C@@H](O)[C@H]3O)C[C@]12C (stereo not given in full)	inactive	
CC(C)c1cc2c(c(O)c1O[C@@H]1O[C@H](CO)[C@@H](O)[C@H](O)[C@H]1O)CC1(O)CCC(O)C(C)(C)C1CC2 (stereo not given in full)	inactive	
C[C@]1(OC(=O)/C=C/c2ccccc2)C[C@H](O)[C@]2(O)C=CO[C@@H](O[C@@H]3O[C@H](CO)[C@@H](O)[C@H](O)[C@H]3O)C12 (stereo not given in full)	inactive	
CC(=O)O[C@H]1C[C@@H]2[C@]3(CC[C@]4(C)[C@@H](C5(C)CCC(C(C)(C)O)O5)[C@@H](O)C[C@@]24C)C[C@@]32CC[C@H](O[C@@H]3OC[C@@H](O)[C@H](O)[C@H]3O)C(C)(C)[C@H]12 (stereo not given in full)	inactive	
COC(=O)[C@@]1(C)CC[C@]2(C(=O)O[C@@H]3O[C@H](CO)[C@@H](O)[C@H](O)[C@H]3O)CC[C@]3(C)C(=CCC4[C@@]5(C)CC[C@H](O[C@@H]6O[C@H](C(=O)O)[C@@H](O)[C@H](O)[C@H]6O)C(C)(C)C5CC[C@]43C)[C@@H]2C1 (stereo not given in full)	inactive	
CC[C@H]1OC(=O)[C@H](C)[C@@H](OC2C[C@@](C)(OC)[C@@H](O)[C@H](C)O2)[C@H](C)[C@@H](OC2O[C@H](C)C[C@H](NC)[C@H]2O)[C@](C)(O)C[C@@H](C)CN(C)[C@H](C)[C@@H](O)[C@]1(C)O (stereo not given in full)	inactive	
c1ccc(Cc2ncc3c(n2)CCNCC3)cc1	inactive	
COC(=O)C1=CO[C@@H](O[C@@H]2O[C@H](CO)[C@@H](O)[C@H](O)[C@H]2O)[C@@H]2[C@@](C)(O)[C@@H](O)C[C@]12O	inactive	
CO[C@@]12CC3[C@@H]([C@@H](O)[C@@H](OC(C)=O)C4[C@](C)(COC(C)=O)CCC[C@]34C)[C@@H](C)C1=CC(=O)O2 (stereo not given in full)	inactive	
Nc1c(Br)cc(Br)cc1CNC1CCC(O)CC1 (stereo not given)	inactive	
CC1(C(=O)O)CCCC2(C)C1CCC13CC(CCC21)C1(CO)OC31 (stereo not given)	inactive	
C[C@@H]1O[C@@H](O[C@H]2[C@H](O[C@H]3CC[C@@]4(C)C(CC[C@]5(C)C4CC=C4[C@@H]6CC(C)(C)CC[C@]6(C(=O)O)CC[C@]45C)[C@]3(C)CO)OC[C@H](O)[C@@H]2O)[C@H](O)[C@H](O[C@@H]2OC[C@@H](O)[C@H](O)[C@H]2O)[C@H]1O (stereo not given in full)	inactive	
CC12CCC3c4ccc(O)cc4CCC3C1CCC2OC1OC(C(=O)O)C(O)C(O)C1O (stereo not given)	inactive	
C=C1CC[C@@H]2[C@](C)(CO[C@@H]3O[C@H](CO)[C@@H](O)[C@H](O)[C@H]3O)CCC[C@@]2(C)[C@@H]1CCC1=CCOC1=O	inactive	
CC(=O)N[C@H]1[C@H](O[C@H]2CC[C@@]3(C)C(CC[C@]4(C)C3CC=C3C5CC(C)(C)CC[C@]5(C(=O)O)[C@H](O[C@@H]5O[C@H](CO)[C@@H](O)[C@H](O)[C@H]5O)C[C@]34C)C2(C)C)O[C@H](CO[C@@H]2OC[C@H](O)[C@H](O)[C@H]2O[C@@H]2OC[C@@H](O)[C@H](O)[C@H]2O)[C@@H](O)[C@@H]1O (stereo not given in full)	inactive	
CC1=CC2(O)/C=C/C(C)(O)CC(O)/C=C/C(=O)OC23C(=O)NC(CC(C)C)C3C1C (stereo not given)	inactive	
COc1cc([C@H]2OC[C@@H]3[C@@H](c4ccc(O[C@@H]5O[C@H](CO)[C@@H](O)[C@H](O)[C@H]5O)c(OC)c4)OC[C@]23O)ccc1O	inactive	
